Results from PubChem BioAssay (EPA / NIEHS).
Active and inactive are the calls of the source. The calls were made as follows: active = hit-call score of the fitted dose curve at least 0.9, where 1 is the maximum; inactive = score below 0.9.

What was measured:
[1] = BSK_3C_VCAM1: BioMAP Diversity Plus: 3C Assay for Vascular cell adhesion molecule 1 (VCAM1) Biomarker Activity (AID 2282999); settings: BioMAP 3C HUVEC, VCAM1 ELISA, cytokine-stimulated; actives raise or lower the signal
How it was run: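 Human umbilical vein endothelial cells (3C system), biomarker read by ELISA 24 h after dosing; bidirectional fit against DMSO baseline. Cytotoxicity tracked by SRB total-protein staining in parallel cultures at biomarker time.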

[2] = BSK_3C_Proliferation: Cell Proliferation Assessment in the BioMAP Diversity Plus: 3C Assay (AID 2283006); settings: primary human endothelial cells (HUVEC);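 as to AC50: potency may reflect either rise or fall in cell number versus DMSO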
How it was run: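 Subconfluent HUVEC (3C system) cultured with chemical; relative cell number read at 48 h by sulforhodamine B total-protein staining (0.1% SRB after 10% TCA fixation, 560 nm). Bidirectional fit relative to DMSO.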

[3] = read-out: E-selectin (Homo sapiens) (UniProt P16581); assay: BSK_3C_Eselectin: BioMAP Diversity Plus: 3C Assay for Eselectin Biomarker Activity (AID 2283015); settings: primary human endothelial cells (HUVEC); actives raise or lower the signal
How it was run: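 ELISA read-out of E-selectin on endothelial monolayers after 24 h chemical treatment. Human umbilical vein primary cells served as the system, with DMSO defining baseline activity for bidirectional fitting.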

[4] = read-out: Matrix Metallopeptidase 1 (MMP1), MMP1 (gene 4312); assay: BSK_BE3C_MMP1: BioMAP Diversity Plus: BE3C Assay for Matrix Metallopeptidase 1 (MMP1) Biomarker Activity (AID 2283024); settings: primary human bronchial epithelial cells; actives raise or lower the signal
How it was run: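 Human primary bronchial epithelial cells (BE3C system) dosed for 24 h; MMP-1 quantified by ELISA. Bidirectional fit against DMSO; cytotoxicity tracked in parallel cultures by SRB total-protein staining.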

[5] = BSK_3C_Vis: BioMAP Diversity Plus: 3C Assay for Morphology Visualization (AID 2283025); settings: primary human endothelial cells (HUVEC);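 also: fitted both ways so gain or loss versus DMSO counts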;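 as to AC50: light microscopy image of cell morphology used as background control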
How it was run: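 Human umbilical vein endothelial cell morphology was inspected by light microscopy 24 h after chemical dosing; scored bidirectionally relative to DMSO.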

[6] = BSK_BE3C_SRB: Viability Assessment in the BioMAP Diversity Plus: BE3C Assay (AID 2283028); settings: primary human bronchial epithelial cells
How it was run: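 Cells (human bronchial epithelial, primary) are treated with chemicals, and after 24 h the parallel cultures are fixed in 10% TCA. These are then stained with 0.1% SRB and read at 560 nm. Gain or loss of signal is fitted relative to DMSO.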

[7] = read-out: Vascular endothelial growth factor receptor 2 (Homo sapiens) (UniProt P35968); assay: BSK_4H_VEGFRII: BioMAP Diversity Plus: 4H Assay for Vascular endothelial growth factor receptor 2 (VEGFR2) Biomarker Activity (AID 2283031); settings: primary human endothelial cells (HUVEC); actives raise or lower the signal;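 as to AC50: cell-surface VEGFR2 protein level quantified by ELISA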
How it was run: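 ELISA read-out of VEGFRII in primary human umbilical vein endothelium, taken 24 h after chemical treatment. Responses are expressed relative to DMSO, with bidirectional fitting.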

[8] = read-out: Human Leukocyte Antigen - DR isotype (HLADR), HLA-DRA (gene 3122); assay: BSK_BE3C_HLADR: BioMAP Diversity Plus: BE3C Assay for Human Leukocyte Antigen - DR isotype (HLADR) Biomarker Activity (AID 2283032); settings: primary human bronchial epithelial cells; actives raise or lower the signal
How it was run: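 Human primary bronchial epithelial cells (BE3C system) exposed to compound for 24 hours; cell-surface HLA-DR measured by ELISA, fitted bidirectionally relative to DMSO. Total protein by SRB in parallel cultures tracked cytotoxicity.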

[9] = read-out: Vascular cell adhesion molecule 1 (VCAM1), VCAM1 (gene 7412); assay: BSK_4H_VCAM1: BioMAP Diversity Plus: 4H Assay for Vascular cell adhesion molecule 1 (VCAM1) Biomarker Activity (AID 2283033); settings: primary human endothelial cells (HUVEC); actives raise or lower the signal
How it was run: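 Primary human umbilical vein endothelial cells, 4H stimulation system, treated for 24 h; cell-surface VCAM-1 quantified by ELISA. Bidirectional fitting against DMSO; cytotoxicity tracked by SRB total-protein staining in parallel cultures.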

[10] = read-out: Interferon-gamma inducible Protein 10 (IP10), CXCL10 (gene 3627); assay: BSK_BE3C_IP10: BioMAP Diversity Plus: BE3C Assay for Interferon-gamma inducible Protein 10 (IP10) Biomarker Activity (AID 2283034); settings: primary human bronchial epithelial cells; actives raise or lower the signal
How it was run: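 Primary human bronchial epithelial cells, with IP-10 measured by ELISA 24 hours after chemical dosing. Bidirectional fit against DMSO; cytotoxicity checked by SRB total protein staining in parallel cultures.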

[11] = read-out: Transforming growth factor beta 1 (TGFb1), TGFB1 (gene 7040); assay: BSK_BE3C_TGFb1: BioMAP Diversity Plus: BE3C Assay for Transforming growth factor beta 1 (TGFb1) Biomarker Activity (AID 2283036); settings: primary human bronchial epithelial cells; actives raise or lower the signal
How it was run: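 Primary human bronchial epithelial cells dosed with chemical; TGF-b1 measured by ELISA 24 h after dosing. Bidirectional curve fitting against DMSO negative control; SRB total-protein staining in parallel cultures gauged cytotoxicity.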

[12] = read-out: Urokinase-type plasminogen activator receptor (uPAR), PLAUR (gene 5329); assay: BSK_BE3C_uPAR: BioMAP Diversity Plus: BE3C Assay for Urokinase-type plasminogen activator receptor (uPAR) Biomarker Activity (AID 2283039); settings: primary human bronchial epithelial cells; actives raise or lower the signal;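 also: uPAR protein level measured by ELISA on the cells; cells exposed to compound for one day before measurement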
How it was run: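 Primary human bronchial epithelial cells dosed for 24 h; uPAR quantified by ELISA with bidirectional fitting against DMSO. Overt cytotoxicity assessed in parallel cultures by SRB total-protein staining (0.1% SRB, 560 nm).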

[13] = read-out: Interleukin-6 (IL6), IL6 (gene 3569); assay: BSK_CASM3C_IL6: BioMAP Diversity Plus: CASM3C Assay for Interleukin-6 (IL6) Biomarker Activity for (AID 2283040); settings: primary human coronary artery smooth muscle cells; actives raise or lower the signal
[14] = read-out: Monocyte Chemoattractant Protein-1 (MCP1), CCL2 (gene 6347); assay: BSK_CASM3C_MCP1: BioMAP Diversity Plus: CASM3C Assay for Monocyte Chemoattractant Protein-1 (MCP1) Biomarker Activity (AID 2283046); settings: primary human coronary artery smooth muscle cells; actives raise or lower the signal
[15] = read-out: Interleukin-1 alpha (IL1a), IL1A (gene 3552); assay: BSK_LPS_IL1a: BioMAP Diversity Plus: LPS Assay for Interleukin-1 alpha (IL1a) Biomarker Activity (AID 2283080); settings: primary human HUVEC with PBMC; actives raise or lower the signal
How it was run: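 ELISA read-out of IL-1 alpha from a human primary vascular co-culture (endothelium plus PBMC) under LPS, sampled 24 hours post-dosing. Activity was fitted in both directions relative to DMSO controls.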

[16] = read-out: Monocyte Chemoattractant Protein-1 (MCP1), CCL2 (gene 6347); assay: BSK_LPS_MCP1: BioMAP Diversity Plus: LPS Assay for Monocyte Chemoattractant Protein-1 (MCP1) Biomarker Activity (AID 2283081); settings: primary human HUVEC with PBMC; actives raise or lower the signal;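 as to AC50: secreted MCP-1 protein quantified by ELISA in culture supernatant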
How it was run: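 Human endothelial–PBMC co-cultures were dosed with chemical, then LPS-driven MCP-1 levels were quantified by ELISA at 24 h. Activity in either direction was fitted versus DMSO negative control.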

[17] = BSK_LPS_PGE2: BioMAP Diversity Plus: LPS Assay for Prostaglandin E2 (PGE2) Biomarker Activity (AID 2283082); settings: primary human HUVEC with PBMC; actives raise or lower the signal
How it was run: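 HUVEC plus human PBMC co-culture stimulated with LPS; secreted PGE2 quantified by ELISA 24 h after chemical dosing. Activity fitted bidirectionally against DMSO baseline; parallel SRB staining (0.1% SRB after 10% TCA fixation, 560 nm) flags overt cytotoxicity.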

[18] = read-out: Tumor necrosis factor (Homo sapiens) (UniProt P01375); assay: BSK_LPS_TNFa: BioMAP Diversity Plus: LPS Assay for Tumour Necrosis Factor alpha (TNFa) Biomarker Activity (AID 2283085); settings: primary human HUVEC with PBMC; actives raise or lower the signal
How it was run: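 Human umbilical vein endothelial cells co-cultured with PBMC and stimulated with LPS. TNFa was measured by ELISA 24 h after chemical dosing, fitted bidirectionally relative to DMSO.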

[19] = read-out: Monocyte Chemoattractant Protein-1 (MCP1), CCL2 (gene 6347); assay: BSK_SAg_MCP1: BioMAP Diversity Plus: SAg Assay for Monocyte Chemoattractant Protein-1 (MCP1) Biomarker Activity (AID 2283090); settings: primary human HUVEC with PBMC; actives raise or lower the signal
How it was run: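 MCP-1 levels in the endothelial–PBMC SAg co-culture were quantified by ELISA at 24 h post-dosing; both increases and decreases versus DMSO scored. Cytotoxicity monitored by SRB total protein in parallel cultures.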

[20] = read-out: Monokine induced gamma interferon (MIG), CXCL9 (gene 4283); assay: BSK_SAg_MIG: BioMAP Diversity Plus: SAg Assay for Monokine induced gamma interferon (MIG) Biomarker Activity (AID 2283092); settings: primary human HUVEC with PBMC; actives raise or lower the signal
How it was run: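 ELISA readout of MIG/CXCL9; primary human umbilical vein endothelial cells co-cultured with peripheral blood mononuclear cells; 24 h post-dose; gain/loss fit vs DMSO baseline.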

Measured: AC50

Sequence of E-selectin (Homo sapiens) (P16581 whole entry, looked up): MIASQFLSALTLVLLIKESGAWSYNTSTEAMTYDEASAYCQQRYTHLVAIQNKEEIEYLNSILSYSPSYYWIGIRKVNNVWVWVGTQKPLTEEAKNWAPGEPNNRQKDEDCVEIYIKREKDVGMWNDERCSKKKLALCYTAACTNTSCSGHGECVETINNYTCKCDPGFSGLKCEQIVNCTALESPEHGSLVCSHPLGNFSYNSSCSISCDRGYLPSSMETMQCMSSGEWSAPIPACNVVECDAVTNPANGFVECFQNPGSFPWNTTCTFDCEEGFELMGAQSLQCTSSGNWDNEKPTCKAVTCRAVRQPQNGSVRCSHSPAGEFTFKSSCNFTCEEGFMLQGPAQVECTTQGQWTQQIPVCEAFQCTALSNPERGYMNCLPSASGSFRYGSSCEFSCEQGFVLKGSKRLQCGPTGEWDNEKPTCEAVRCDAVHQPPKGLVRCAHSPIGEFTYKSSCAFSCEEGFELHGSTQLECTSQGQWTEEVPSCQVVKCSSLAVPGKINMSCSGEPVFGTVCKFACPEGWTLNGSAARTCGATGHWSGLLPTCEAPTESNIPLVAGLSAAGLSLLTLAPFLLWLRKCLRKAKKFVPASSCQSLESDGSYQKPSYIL
Sequence of Tumor necrosis factor (Homo sapiens) (P01375 whole entry, looked up): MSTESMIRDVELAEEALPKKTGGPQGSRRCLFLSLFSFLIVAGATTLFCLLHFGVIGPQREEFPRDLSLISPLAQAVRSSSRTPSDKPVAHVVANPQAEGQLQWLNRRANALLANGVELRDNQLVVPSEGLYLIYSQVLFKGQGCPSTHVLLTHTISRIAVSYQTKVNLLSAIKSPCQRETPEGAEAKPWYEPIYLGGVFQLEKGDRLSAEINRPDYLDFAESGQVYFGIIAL

O=c1c2ccccc2c(=O)c2c1cc(Cl)c1[nH]c3c([nH]c12)c(Cl)cc1c(=O)c2ccccc2c(=O)c13
active: [4] 20 µM
inactive: [1] | [2] | [3] | [5] | [6] | [7] | [8] | [9] | [10] | [11] | [12] | [13] | [14] | [15] | [16] | [17] | [18] | [19] | [20]

CCCOC(=O)c1ccccc1C(=O)OCCC
inactive: [1] | [2] | [4] | [5] | [6] | [7] | [9] | [10] | [11] | [12] | [13] | [14] | [15] | [16] | [17] | [20]
active: [3] 36.4 µM | [8] 0.274 µM | [18] 20 µM | [19] 20 µM

O=P1(NCCCl)OCCCN1CCCl (stereo not given)
inactive: [1] | [2] | [3] | [4] | [5] | [6] | [7] | [8] | [9] | [10] | [11] | [12] | [13] | [14] | [15] | [16] | [17] | [18] | [19] | [20]

O=c1[nH]c(Cl)c(Cl)cc1Cl
inactive: [1] | [2] | [3] | [4] | [5] | [6] | [7] | [8] | [9] | [10] | [11] | [12] | [13] | [14] | [15] | [16] | [17] | [18] | [19] | [20]

COC(C)(C)CCC[C@H](C)C/C=C/C(C)=C/C(=O)OC(C)C
active: [1] 28.8 µM | [2] 26 µM | [3] 28.7 µM | [4] 20 µM | [5] 37.4 µM | [7] 32 µM | [8] 18.5 µM | [9] 31.6 µM | [10] 20 µM | [15] 36.4 µM | [16] 29.6 µM | [18] 32.7 µM | [19] 20 µM
inactive: [6] | [11] | [12] | [13] | [14] | [17] | [20]
